Experimental data reported in ChEMBL document CHEMBL1157539, “Thousands of chemical starting points for antimalarial lead identification” (Nature, 2010).

tested on: Plasmodium falciparum; experiment: GSK_TCMDC: Inhibition of Plasmodium falciparum 3D7 in whole red blood cells, using parasite LDH activity as an index of growth. Test compounds present at 2uM; type: functional

| Structure (SMILES) | Inhibition [%] |
| --- | --- |
| COc1cc2ncnc(Nc3ccc(OCc4ccccc4Br)c(OC)c3)c2cc1OC.Cl | 100 |
| CCCN(c1ccc(C(F)(F)F)cc1[N+](=O)[O-])S(=O)(=O)C(c1ccccc1)c1ccc(C(F)(F)F)cc1[N+](=O)[O-] (configuration not stated) | 94 |
| COc1ccc(CN2CCC(N3CC(c4ccccc4)(c4ccccc4)OCC3=O)C2)c(O)c1.O=C(O)C(F)(F)F (configuration not stated) | 96 |
| O=C(Nc1ccc(Br)cc1)c1cc(Br)ccc1NS(=O)(=O)c1ccc(C(F)(F)F)cc1 | 100 |
| Cc1cccc2nc(-c3cccc(-c4ccc(NC(=O)NC5CC5c5ccccc5)cc4)c3)[nH]c12 (configuration not stated) | 98 |
| CC(C)(C)OC(=O)[C@H](CC(N)=O)NC(=O)c1ccc(-c2ccc(-c3nc4cc(C(F)(F)F)ccc4[nH]3)s2)cc1 | 94 |
| O=[N+]([O-])c1c(O)nc2c(c1O)CCC2 | 97 |
| COc1ccc2nc(C)cc(N/N=C/c3ccc([N+](=O)[O-])o3)c2c1 | 100 |
| Fc1ccc2[nH]c(-c3ccc(-c4ccc(CN5CCC(CCN6CCCCC6)CC5)cc4)s3)nc2c1.O=C(O)C(F)(F)F | 100 |
| Cc1[nH]c(C)c(-c2csc3ccccc23)c(=O)c1Cl | 97 |
| CS(=O)(=O)c1ccc(CCNCc2ccc(-c3ccc(CN(C(=O)c4ccc(Cl)nc4)C4CCN(Cc5ccccc5)CC4)cc3)nc2)cc1.O=C(O)C(F)(F)F | 93 |
| Cc1ccc(-c2ccn(Cc3ccc(OCc4ccccc4)cc3)n2)cn1.Cc1ccc(-c2ccnn2Cc2ccc(OCc3ccccc3)cc2)cn1 | 93 |
